Bioassay records as filed in PubChem BioAssay.
Only some compounds are listed: those with a hit (about 31% of all), similar ones and a draw of the others.
CYP2C9 inhib: blocks human cytochrome P450 2C9; P11712; CYP2C9 Supersomes, luciferin-H conversion, luminescence; inhibition, % at 5 µM; 96,000 tested, 20% active; AID 777;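 active = blocking of liver enzyme CYP2C9 beyond about 50% at 5 µM, limit read from the data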
CYP2C19 act: increases human CYP2C19 enzyme activity; 96,000 tested, under 10 active; activation factor at 5 µM; recombinant CYP2C19, luciferin-H EGE luminescence; stronger effect = higher value; 0 = fully inhibited enzyme, 1 = untreated enzyme; P33261;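 active = activation factor of at least 2 at 5 µM in the primary screen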;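 also: 0 = wells with 2.5 mM tranylcypromine and 1 = vehicle-only wells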
Target sequence (P33261 whole entry, looked up): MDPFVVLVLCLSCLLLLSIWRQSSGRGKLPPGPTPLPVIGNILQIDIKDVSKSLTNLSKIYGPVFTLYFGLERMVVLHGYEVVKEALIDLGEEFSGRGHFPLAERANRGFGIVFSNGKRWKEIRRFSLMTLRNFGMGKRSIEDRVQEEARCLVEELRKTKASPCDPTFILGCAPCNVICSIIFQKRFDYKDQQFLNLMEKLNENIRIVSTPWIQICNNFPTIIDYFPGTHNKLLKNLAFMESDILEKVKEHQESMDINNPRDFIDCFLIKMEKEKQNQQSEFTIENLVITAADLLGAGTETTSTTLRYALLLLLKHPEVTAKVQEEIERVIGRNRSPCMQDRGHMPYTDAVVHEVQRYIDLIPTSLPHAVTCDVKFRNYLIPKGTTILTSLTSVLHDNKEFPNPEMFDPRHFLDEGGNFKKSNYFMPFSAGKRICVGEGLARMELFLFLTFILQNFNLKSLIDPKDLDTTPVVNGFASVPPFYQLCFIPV
CYP2C19 inh: inhibitors of human CYP2C19; P33261; CYP2C19 Supersomes, luciferin-H EGE luminescence, 30 min; inhibition, % at 5 µM; 96,000 tested, 21% active; AID 778;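 active = CYP2C19 inhibition above a set limit at 5 µM in the primary screen, cut at about 50% in these data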;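 also: plate controls were negative control wells for no effect and 2.5 mM tranylcypromine positive control for full effect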
CYP2C9 activ: increases human cytochrome P450 2C9 activity | activation factor at 5 µM | 96,000 tested, 1.4% active | recombinant CYP2C9, luciferin-H conversion, luminescence; stronger effect = higher value; factor 1 = untreated enzyme, 0 = blocked | P11712;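 active = activation factor of 2 or more for CYP2C9 at a 5 µM dose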;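 also: 0 = sulfaphenazole-blocked wells and 1 = vehicle-only wells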
* hit, by the source's call.

SMILES	CYP2C9 inhib	CYP2C19 act	CYP2C19 inh	CYP2C9 activ
CCOC(=O)c1c(C)[nH]c(C)c1C(=O)COC(=O)c1ccc(Cl)c(S(N)(=O)=O)c1	16	0.1	92*	0.8
CC(C)(C)c1cc(-c2ccco2)c(C#N)c(SCC#N)n1	95*	0.6	40	0.1
CCn1cc(C(=O)OCC(=O)N(C)C2CCS(=O)(=O)C2)c(=O)c2ccc(C)nc21 (stereo not given)	-28	1.1	-7	1.3
COc1ccc(S(=O)(=O)N2CCC(C(=O)NCc3cccc(OC)c3)CC2)cc1	-21	1	0	1.2
CCc1ccc2[nH]c(=O)c(CN(Cc3ccc4c(c3)OCO4)Cc3nnnn3C3CCCC3)cc2c1	60*	0.7	30	0.4
Cc1nc2ccc(S(=O)(=O)NCC(=O)N3CCc4ccccc43)cc2s1	-66	0.8	18	1.7
O=C1C2CCCN2C(c2ccc(Br)cc2)N1c1ccc(F)cc1 (stereo not given)	21	0.3	66*	0.8
Cc1ccc(Nc2c3c(nc4ncnn24)CCC3)cc1	19	0.4	60*	0.8
Cc1ccc(SCCNC(=O)c2ccc(C)c(S(=O)(=O)Nc3cccc(C)c3)c2)cc1	71*	0.4	62*	0.3
COc1cccc(NC(=O)Cn2c(SCC(=O)N3CCOCC3)nc3ccccc32)c1	80*	0.3	71*	0.2
CCOC(=O)N1CCN(C(=O)/C(=C/c2cccc3ccccc23)NC(=O)c2ccc(OC)cc2)CC1	38	0.9	12	0.6
CCn1c(Cc2ccccc2)nnc1SCC(=O)Nc1ccc2c(c1)OCCO2	58*	0.3	68*	0.4
CN1CCN(C(=O)CN(CCc2ccccc2)S(C)(=O)=O)CC1	2	0.6	40	1
c1ccc2c(c1)ncn2Cc1nnc2sc(-c3ccc4c(c3)OCO4)nn12	81*	0.9	8	0.2
CC(C)C(NC(=O)OC(C)(C)C)C(=O)N1CCCC1C(=O)NC(Cc1ccccc1)C(N)=O (stereo not given)	-20	1.2	-21	1.2
Cc1cccc2cc(C(c3nnnn3CC3CCCO3)N3CCCC4(CCCCC4)C3)c(=O)[nH]c12 (stereo not given)	19	0.9	9	0.8
Cn1cc(S(=O)(=O)CC(=O)Nc2ccc(Br)cc2)c2ccccc21	-1	0	99*	1
O=C(Nc1cccc(O)c1)c1ccc(Br)c(S(=O)(=O)N2CCCCC2)c1	5	1	0	1
CCCC1CCC(C(=O)Nn2cnc3ccccc3c2=O)CC1 (stereo not given)	56*	0.4	58*	0.4
CC1CCN(CCNC(=O)CN(C)S(=O)(=O)c2cccc3nsnc23)CC1	-5	1.1	-12	1
O=C(CCCc1nc(-c2ccc(Cl)cc2)no1)Nc1cccnc1	75*	0.5	52*	0.3
CS(=O)(=O)N1CCN(C(=O)CCC2CCCC2)CC1	-6	0.8	19	1.1
CCCCCCCCCOC(=O)C[n+]1csc(CCO)c1C	7	0.2	76*	0.9
CCn1nc(C(=O)OCC(=O)c2ccc3c(c2)OCCO3)c2ccccc2c1=O	28	0.8	18	0.7
Cc1sc(NC(=O)c2sc3nc4c(C)cccc4cc3c2N)c(C#N)c1C	11	0.8	18	0.9
SMILES	CYP2C9 inhib	CYP2C19 act	CYP2C19 inh	CYP2C9 activ
Cc1cc(C)n(-c2cc(-c3ccccc3)nc(C)n2)n1	22	0.8	22	0.8
COc1ccccc1Cn1nnc2c(=O)[nH]c(C3CCN(C(=O)c4ccc(C)cc4)CC3)nc21	66*	0.7	32	0.3
CCOC(=O)C1CCN(C(C(=O)NC2CCCC2)c2ccc(C)cc2)CC1 (stereo not given)	41	0.9	8	0.6
CCN1CCN(Cc2cccc(Oc3ccccc3)c2)CC1	-3	0.7	31	1
COCc1cc(C)nc(OCC(=O)N/N=C/c2cc(C)n(-c3c(C)cccc3C)c2C)c1C#N	83*	0.7	28	0.2
CN(c1ccc(C(=O)NCCc2ccccc2)cc1)S(C)(=O)=O	4	0.9	12	1
COc1nc(Nc2ccc(C(C)=O)cc2)nc(OC)n1	51*	0.5	51*	0.5
Cc1cc2c3c(c1)C1(C(=O)N3C(C)(C)CC2C)C(C#N)=C(N)Oc2cc(O)ccc21 (stereo not given)	90*	0.2	79*	0.1
Cn1c(SCC(=O)NC(=O)NCc2ccco2)nnc1-c1ccccc1	13	0.9	6	0.9
CCCCCn1c(C(Cc2ccccc2)NC(C)=O)nc2ccccc21 (stereo not given)	23	0.3	74*	0.8
COc1cccc(OC)c1C(=O)NC(=S)N1CCN(c2ccc(C(F)(F)F)cc2[N+](=O)[O-])CC1	42	0.6	36	0.6
Nn1c(SC/C=C/c2ccccc2)nnc1-c1ccncc1	11	0.5	54*	0.9
CCc1cc(N2CCOCC2)cc2c1[nH]c1ccccc12	-18	0.6	44	1.2
O=C(Nc1ccc2c(c1)OCO2)C(c1ccccc1)N1CCN(C(=O)c2ccco2)CC1 (stereo not given)	98*	0.2	76*	0
COc1ccc(-n2nc3c(c2NC(=O)C2CC2)CS(=O)C3)cc1 (stereo not given)	6	0.9	12	0.9
Cc1nc(S(=O)(=O)c2ccc(Cl)cc2Cl)nc2c1CCC2	-38	0.7	26	1.4
CCOC(=O)N1CCC(Nc2c(NCCN3CCN(c4ccccc4F)CC3)c(=O)c2=O)CC1	25	1	4	0.7
CCOCCCNC(=O)C(C)NS(=O)(=O)c1ccc(C)cc1 (stereo not given)	-4	1	2	1
CCNC(=O)COC(=O)c1cc(-c2ccc(OC)cc2)nc2ccccc12	61*	0.8	16	0.4
COc1ccc(C(=O)NC2(C(F)(F)F)C(=O)Nc3c2c(=O)[nH]c(=O)n3CCc2ccc(OC)c(OC)c2)cc1 (stereo not given)	9	0.9	8	0.9
O=C1C2C3C=CC(C3=C(c3ccccc3)c3ccccc3)C2C(=O)N1Cc1ccccc1 (stereo not given)	-14	0.5	54*	1.1
CCOc1ccc(C2=C(C=Nc3c(C)n(C)n(-c4ccccc4)c3=O)C(c3ccc(F)cc3)c3ccccc3O2)cc1 (stereo not given)	58*	0.8	18	0.4
CCOC(=O)C1=C(C)Nc2nnnn2C1c1cccnc1 (stereo not given)	9	0.9	10	0.9
O=S(=O)(/C=C/c1ccccc1)N1CCN(c2cccc(Cl)c2)CC1	76*	0.1	93*	0.2
CNC(=O)c1sc(-c2ccccc2)nc1C	-9	0.8	16	1.1
SMILES	CYP2C9 inhib	CYP2C19 act	CYP2C19 inh	CYP2C9 activ
CC(C)Cn1cc(C(=O)NCCCN2CCCC2=O)c2c3ccccc3n(C)c2c1=O	-2	1	-3	1
O=C1c2ccccc2CN1CCNS(=O)(=O)c1ccc2ccccc2c1	-154	0.7	30	2.5*
O=C1CC(SC(=Nc2ccccc2)Nc2ccccc2)C(=O)N1c1cccc(Cl)c1 (stereo not given)	43	0.7	29	0.6
O=C(CCN1CCN(c2ccccc2F)CC1)Nc1ccccc1F	66*	0.5	54*	0.3
Cc1nc2ccc(C(C(F)(F)F)(C(F)(F)F)C(F)(F)F)cc2[nH]1	63*	0.6	42	0.4
COC(=O)COc1ccc(-c2nn(C)c(=O)c3ccccc23)cc1	44	0.6	43	0.6
O=C(c1ccco1)N1CCN(C(=O)c2cc3sccc3n2Cc2ccccc2)CC1	89*	0.8	20	0.1
NC(=O)c1cc(Cl)cn(-c2ccccc2)c1=O	-26	1.3	-25	1.3
O=C(COC(=O)C1CC(=O)N(C2CCCCC2)C1)c1ccc(F)cc1 (stereo not given)	4	0.9	8	1
N#Cc1cccc(NC(=O)CSc2ccccc2)c1	24	0.7	34	0.8
